HT1080 IDH1KD tx – qHTS for induction of synthetic lethality in tumor cells producing 2HG: qHTS for the HT-1080-IDH1KD cell line; HT-1080 IDH1 knockdown viability, ATP luminescence, 48 h; Potency, µM (titrated, usually from 46.1 µM), most hits filed as cytotoxic; 360,000 compounds, 2% hits
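Knockdown cells (IDH1KD HT-1080) received compounds 2 h after plating at 750 cells/well and were kept 48 h at 37 °C in 5% FBS RPMI. A CellTiter-Glo luminescence read gave % activity for curve fitting.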
MCF10A rereplic – A quantitative high throughput screen for small molecules that induce DNA re-replication in MCF 10a normal breast cells. Potency, µM (series often up to 46.1 µM), hits mostly activators. 350,000 compounds, 2.9% hits. MCF 10A DNA re-replication, Hoechst nuclear intensity, 48 h. AID 624296, 2012; also: nearly all actives have a fitted effect of over 50% in size
HT1080NT lethal – qHTS for induction of synthetic lethality in tumor cells producing 2HG: qHTS for the HT-1080-NT fibrosarcoma cell line | HT-1080-NT fibrosarcoma viability, CellTiter-Glo ATP luminescence, 48 h | Potency, µM (highest dose often 46.1 µM), hits mostly cytotoxic | 360,000 compounds, 1.6% hits | AID 686970, 2013;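 also: NT is the 2HG producing partner of a matched IDH1 knockdown line; nearly all actives have a fitted effect of over 55% in size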
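Toxicity toward the 2HG-producing NT line was scored as %Activity, normalised to DMSO and no-cell wells, from CellTiter-Glo luminescence after 48 hours' treatment.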
KB-3-1 tox – qHTS assay for MDR1-selective chemotherapeutics: Primary screen using the parental adenocarcinoma cell KB-3-1. KB-3-1 viability, CellTiter-Glo ATP luminescence, 72 h. AID 1347075, 2019. Potency, µM (doses to about 46.1 µM), usual class: cytotoxic. 400,000 compounds, 1.4% hits; also: nearly all actives have a fitted effect of over 60% in size
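Luminescent ATP read-out (CellTiter-Glo) measures survival of drug-naive KB-3-1 cells after 72 h compound exposure at 37 °C. Titration series was screened from lowest to highest concentration, with DMSO vehicle plates as background controls.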
KB-V1 MDR tox – qHTS assay for MDR1-selective chemotherapeutics: Primary screen using the drug-selected MDR subline cells KB-V1; KB-V1 MDR cells viability, CellTiter-Glo, 72 h; Potency, µM (titrated, usually from 46.1 µM), actives largely listed as cytotoxic; 400,000 compounds, 3.4% hits; AID 1347076, 2019; also: nearly all actives have a fitted effect of over 60% in size
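qHTS viability screen in drug-selected KB-V1 MDR cells: 72 h compound treatment at 37 degrees C, ATP luminescence end point.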
SW480 rerep – A quantitative high throughput screen for small molecules that induce DNA re-replication in SW480 colon adenocarcinoma cells. SW480 DNA re-replication, Hoechst DNA content imaging, 48 h. Potency, µM (doses to about 46.1 µM), actives largely listed as activators. 340,000 compounds, 1.8% hits. AID 624297, 2012; also: nearly all actives have a fitted effect of over 55% in size
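Hoechst fluorescence of nuclei (405 nm excitation, 500-530 nm emission) measured by plate-scanning imager after 48 hr compound exposure at 37 C; re-replication scored as increased number of nuclei with elevated intensity.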
Each line names hits and unclear results; the compound was inactive in the other large screens. Sampled rows, rich in hits. Any-hit rate of the full collection: about 8%. Calls follow the shape of the dose curve; as a rule, active = well fitted curve in the direction sought with a large enough effect; inconclusive = small, poorly fitted or top-dose-only effect, or another doubt; inactive = no such curve, though single readings can be large; an effect the other way counts as inactive or inconclusive.

COCCOC(=O)c1c(C)n(C)c2ccc(OC(=O)N(C)C)cc12	none
CC(C)c1ccc(C(O)P(=O)(OCc2ccccc2)c2ccc(N(C)C)cc2)cc1 (stereo unspecified)	MCF10A rereplic inconclusive
CCCCCC(O)C1C(=O)OC(C)C(O)\C=C/C=C\C=C/C=C\C=C(\C)C(O)C(O)C(O)CC(O)CC(O)CC(O)CC(O)CC1O (stereo unspecified)	none (no result: HT1080 IDH1KD tx, HT1080NT lethal, KB-3-1 tox, KB-V1 MDR tox)
O=C(OCCN1CCCCC1)C(O)(c1ccccc1)c1ccccc1	none (no result: HT1080 IDH1KD tx, HT1080NT lethal, KB-3-1 tox, KB-V1 MDR tox)
CCCC(CCC)C(=O)OC1C[C@H]2CC[C@@H](C1)[N+]2(C)C (stereo partly specified)	MCF10A rereplic inconclusive
Cn1c(CCCC(=O)O)nc2cc(N(CCCl)CCCl)ccc21	MCF10A rereplic inconclusive (no result: HT1080 IDH1KD tx, HT1080NT lethal, KB-3-1 tox, KB-V1 MDR tox)
Cc1[nH]c2ccc(OC(F)(F)F)cc2c1CCNCc1cccc([N+](=O)[O-])c1	HT1080 IDH1KD tx 13µM, MCF10A rereplic inconclusive, HT1080NT lethal 15µM, KB-3-1 tox inconclusive, KB-V1 MDR tox inconclusive, SW480 rerep inconclusive
CC(C)Oc1ccc(CNC(=O)Oc2ccccc2)cc1	HT1080 IDH1KD tx inconclusive, MCF10A rereplic 12µM, KB-3-1 tox inconclusive, SW480 rerep inconclusive
CC1CCC(C(C)C)C(OC(=O)c2ccccc2N)C1 (stereo unspecified)	MCF10A rereplic 18.8µM (no result: HT1080 IDH1KD tx, HT1080NT lethal, KB-3-1 tox, KB-V1 MDR tox)
CCOC(=O)/C(C#N)=C1/C=C(C)NC(c2ccccc2O)=N1	HT1080 IDH1KD tx inconclusive, MCF10A rereplic 6.5µM, HT1080NT lethal inconclusive
O=[N+]([O-])c1ccc(N2CCNCC2)cc1NCc1ccco1	none
CC1=C/C(=N\NC(=S)NCCc2ccccc2)CC(C)(C)C1	MCF10A rereplic inconclusive
CC(=O)OC1C(O)C(C)OC(OC2C(OC(=O)C3CCC4C(C3)OC3(CC(OC(=O)/C=C/c5ccccc5)C(C)CO3)C43CO3)OC(C)C(O)C2OC(C)=O)C1O (stereo unspecified)	HT1080 IDH1KD tx 0.065µM, MCF10A rereplic inconclusive, HT1080NT lethal 0.13µM, KB-3-1 tox 0.18µM, KB-V1 MDR tox inconclusive, SW480 rerep 0.21µM
NC(N)=NS(=O)(=O)c1ccc(N)cc1	MCF10A rereplic inconclusive
COc1ccc(/C=C2/C(=O)N(Cc3ccco3)C(=O)N(C(C)C)C2=O)cc1	MCF10A rereplic 18µM
Cc1ccc2[nH]c3c(c2c1)CN(C(=O)CN1C[C@H]2C[C@@H](C1)c1cccc(=O)n1C2)CC3	HT1080 IDH1KD tx inconclusive, SW480 rerep 4.1µM
Cc1nn(Cc2ccccc2Cl)c(Cl)c1C(=O)O	none
CN1CCc2cccc3c2C1Cc1ccc(O)c(O)c1-3 (stereo unspecified)	HT1080 IDH1KD tx inconclusive, MCF10A rereplic inconclusive, HT1080NT lethal 23.1µM, SW480 rerep inconclusive
C=CC1CN2CCC1CC2C(OC(=O)OCC)c1ccnc2ccc(OC)cc12 (stereo unspecified)	none (no result: HT1080 IDH1KD tx, HT1080NT lethal, KB-3-1 tox, KB-V1 MDR tox)
CCCCCCC(=O)c1c(O)n(-c2ccc(OC)cc2)c(=O)[nH]c1=O (tested in a mixture with another compound)	KB-V1 MDR tox 8.2µM
O=C(CCl)Nc1nccs1	HT1080 IDH1KD tx inconclusive, MCF10A rereplic inconclusive, HT1080NT lethal inconclusive, KB-3-1 tox inconclusive, KB-V1 MDR tox inconclusive, SW480 rerep 16µM
CCOC(=O)[C@]12Cc3ccccc3[C@H]1N(CCC(=O)OC)C(=O)c1ccccc12	HT1080 IDH1KD tx inconclusive, HT1080NT lethal inconclusive, KB-3-1 tox 5.2µM, KB-V1 MDR tox 5.2µM (no result: MCF10A rereplic, SW480 rerep)

Compound activity from PubChem.
